# Assays:
# [1] = biological target: Proteasome subunit beta type-4 (UniProt P99026); experiment: cross-link between two proteins; cross-linking mass spectrometry
# [2] = biological target: Proteasome subunit beta type-7 (UniProt P70195); experiment: as above
# Putative protein FAM10A5 = Putative protein FAM10A5 (UniProt Q8NFI4); experiment: as above
# [3] = biological target: RCC1-like G exchanging factor-like protein (UniProt Q96I51); experiment: as above
# Radixin = Radixin (UniProt P35241); experiment: as above
# [4] = biological target: Ragulator complex protein LAMTOR3 (UniProt Q9UHA4); experiment: as above
# [5] = biological target: Ras-related protein Rab-3A (UniProt P63011); experiment: as above
# [6] = biological target: Rho guanine nucleotide exchange factor 7 (UniProt Q9ES28); experiment: as above
# [7] = biological target: Ribosome-binding protein 1 (UniProt Q9P2E9); experiment: as above
# [8] = biological target: S-adenosylhomocysteine hydrolase-like protein 1 (UniProt Q80SW1); experiment: as above
# Septin-10 = Septin-10 (UniProt Q9P0V9); experiment: as above
# Septin-2 = Septin-2 (UniProt Q15019); experiment: as above
# Septin-8 = Septin-8 (UniProt Q8CHH9); experiment: as above
# [9] = biological target: Small ribosomal subunit protein mS40 (UniProt Q9Y676); experiment: as above
# [10] = biological target: Sodium/potassium-transporting ATPase subunit alpha-1 (UniProt Q8VDN2); experiment: as above
# [11] = biological target: Sodium/potassium-transporting ATPase subunit alpha-2 (UniProt Q6PIE5); experiment: as above
# [12] = biological target: Spectrin alpha chain, non-erythrocytic 1 (UniProt P16546); experiment: as above
# [13] = biological target: Splicing factor 3B subunit 2 (UniProt Q13435); experiment: as above
# [14] = biological target: Ras-related protein Rab-5C (UniProt P51148); experiment: cross-linking mass spectrometry
# [15] = biological target: T-complex protein 1 subunit gamma (UniProt P49368); experiment: cross-linking mass spectrometry
# [16] = biological target: tRNA-splicing ligase complex subunit RTRAF (UniProt Q9Y224); experiment: cross-linking mass spectrometry
# [17] = biological target: Succinate--CoA ligase [ADP-forming] subunit beta, mitochondrial (UniProt Q9P2R7); experiment: cross-link between two proteins; cross-linking mass spectrometry
# Synapsin-2 = Synapsin-2 (UniProt Q64332); experiment: as above
# [18] = biological target: Vesicle-associated membrane protein 1 (UniProt Q62442); experiment: as above
# Synapsin-3 = Synapsin-3 (UniProt Q8JZP2); experiment: as above
# [19] = biological target: Synaptic vesicle glycoprotein 2A (UniProt Q9JIS5); experiment: as above
# Synaptopodin = Synaptopodin (UniProt Q8CC35); experiment: as above
# Synaptotagmin-2 = Synaptotagmin-2 (UniProt P46097); experiment: as above
# [20] = biological target: T-complex protein 1 subunit beta (UniProt P80314); experiment: as above
# [21] = biological target: T-complex protein 1 subunit delta (UniProt P80315); experiment: as above
# [22] = biological target: T-complex protein 1 subunit epsilon (UniProt P80316); experiment: as above
# [23] = biological target: T-complex protein 1 subunit theta (UniProt P42932); experiment: as above
# [24] = biological target: T-complex protein 1 subunit gamma (UniProt P80318); experiment: as above
# [25] = biological target: T-complex protein 1 subunit zeta (UniProt P80317); experiment: as above
# Talin-2 = Talin-2 (UniProt Q71LX4); experiment: as above
# [26] = biological target: Thioredoxin domain-containing protein 5 (UniProt Q8NBS9); experiment: as above
# [27] = biological target: Transcriptional activator protein Pur-alpha (UniProt P42669); experiment: as above
# [28] = biological target: Translation machinery-associated protein 7 (UniProt Q9Y2S6); experiment: as above
# [29] = biological target: Transmembrane emp24 domain-containing protein 5 (UniProt Q9Y3A6); experiment: as above
# [30] = biological target: Trifunctional enzyme subunit alpha, mitochondrial (UniProt P40939); experiment: as above
# Tubulin alpha-1A chain = Tubulin alpha-1A chain (UniProt P68369); experiment: as above
# [31] = biological target: UDP-glucose:glycoprotein glucosyltransferase 1 (UniProt Q9NYU2); experiment: as above
# [32] = biological target: Ubiquitin-like protein NEDD8 (UniProt Q15843); experiment: as above
# [33] = biological target: V-type proton ATPase subunit C 1 (UniProt Q9Z1G3); experiment: as above
# [34] = biological target: V-type proton ATPase subunit F (UniProt Q9D1K2); experiment: as above
# [35] = biological target: V-type proton ATPase subunit D (UniProt P57746); experiment: as above
# [36] = biological target: V-type proton ATPase subunit E 1 (UniProt P50518); experiment: as above
# [37] = biological target: V-type proton ATPase subunit G 1 (UniProt Q9CR51); experiment: as above
# [38] = biological target: V-type proton ATPase subunit G 2 (UniProt Q9WTT4); experiment: as above
# [39] = biological target: V-type proton ATPase subunit H (UniProt Q8BVE3); experiment: as above
# [40] = biological target: Vesicle transport through interaction with t-SNAREs homolog 1B (UniProt Q9UEU0); experiment: as above
# [41] = biological target: Vesicle-associated membrane protein-associated protein A (UniProt Q9WV55); experiment: as above
# Vimentin = Vimentin (UniProt P08670); experiment: as above
# [42] = biological target: tRNA-splicing ligase complex subunit RTRAF (UniProt Q9CQE8); experiment: as above
# [43] = biological target: Cytochrome c oxidase assembly factor 7 (UniProt Q96BR5); experiment: mass-spectrometry hit list; affinity purification or IP with mass spectrometry; cross-linking mass spectrometry
# Chain of V-type proton ATPase subunit D, P57746 (P57746 whole entry): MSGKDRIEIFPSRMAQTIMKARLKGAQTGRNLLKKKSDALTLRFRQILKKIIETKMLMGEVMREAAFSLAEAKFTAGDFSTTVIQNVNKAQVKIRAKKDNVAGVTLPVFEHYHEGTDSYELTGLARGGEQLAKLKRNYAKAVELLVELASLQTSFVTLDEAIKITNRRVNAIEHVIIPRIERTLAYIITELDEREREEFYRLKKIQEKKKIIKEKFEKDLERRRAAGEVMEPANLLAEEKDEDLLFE
# Chain of T-complex protein 1 subunit epsilon (P80316 whole entry, one chain of several): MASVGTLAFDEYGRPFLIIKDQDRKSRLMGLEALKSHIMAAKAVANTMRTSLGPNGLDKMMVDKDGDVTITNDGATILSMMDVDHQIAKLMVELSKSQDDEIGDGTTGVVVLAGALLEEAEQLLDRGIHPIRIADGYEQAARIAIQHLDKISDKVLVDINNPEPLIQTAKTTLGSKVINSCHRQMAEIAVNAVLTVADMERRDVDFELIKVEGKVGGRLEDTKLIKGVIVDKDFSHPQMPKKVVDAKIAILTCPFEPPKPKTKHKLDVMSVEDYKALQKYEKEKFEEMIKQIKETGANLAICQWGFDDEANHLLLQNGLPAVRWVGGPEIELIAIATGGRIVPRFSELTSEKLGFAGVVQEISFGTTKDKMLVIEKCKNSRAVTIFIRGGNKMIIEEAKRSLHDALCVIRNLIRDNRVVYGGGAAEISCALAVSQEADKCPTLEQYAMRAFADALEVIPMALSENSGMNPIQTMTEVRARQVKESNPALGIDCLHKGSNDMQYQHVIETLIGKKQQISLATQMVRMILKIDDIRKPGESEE
# Chain of T-complex protein 1 subunit alpha, P11983 (P11983 whole entry, one chain of several): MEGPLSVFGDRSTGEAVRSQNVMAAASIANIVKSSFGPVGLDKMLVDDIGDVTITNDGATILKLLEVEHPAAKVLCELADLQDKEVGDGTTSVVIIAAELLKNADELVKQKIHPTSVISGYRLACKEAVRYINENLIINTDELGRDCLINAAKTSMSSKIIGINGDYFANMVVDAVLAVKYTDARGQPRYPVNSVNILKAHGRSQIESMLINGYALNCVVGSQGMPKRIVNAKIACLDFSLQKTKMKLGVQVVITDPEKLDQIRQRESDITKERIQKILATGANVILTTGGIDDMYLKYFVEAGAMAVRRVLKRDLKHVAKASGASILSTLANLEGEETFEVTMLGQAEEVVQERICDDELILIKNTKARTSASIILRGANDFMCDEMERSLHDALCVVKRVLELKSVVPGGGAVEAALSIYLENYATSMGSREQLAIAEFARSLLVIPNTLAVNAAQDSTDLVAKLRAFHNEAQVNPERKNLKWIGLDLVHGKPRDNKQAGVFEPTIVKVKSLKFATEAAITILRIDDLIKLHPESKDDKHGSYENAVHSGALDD
# Chain of T-complex protein 1 subunit delta (P80315 whole entry, stated change not applied, one chain of several): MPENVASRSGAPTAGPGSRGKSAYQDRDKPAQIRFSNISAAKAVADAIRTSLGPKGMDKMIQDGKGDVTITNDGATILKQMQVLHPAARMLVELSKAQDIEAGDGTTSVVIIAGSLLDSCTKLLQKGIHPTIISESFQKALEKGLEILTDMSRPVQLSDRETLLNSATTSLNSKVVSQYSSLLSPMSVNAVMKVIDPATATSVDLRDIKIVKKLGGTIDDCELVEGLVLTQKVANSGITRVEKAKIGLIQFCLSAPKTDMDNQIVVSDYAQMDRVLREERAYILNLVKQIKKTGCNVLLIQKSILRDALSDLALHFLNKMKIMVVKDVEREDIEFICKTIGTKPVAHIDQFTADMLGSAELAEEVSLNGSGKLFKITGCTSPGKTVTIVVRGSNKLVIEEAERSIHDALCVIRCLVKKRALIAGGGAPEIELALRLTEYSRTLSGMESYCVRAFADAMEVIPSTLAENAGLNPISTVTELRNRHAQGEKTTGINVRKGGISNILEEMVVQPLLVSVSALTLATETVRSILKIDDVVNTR
# Chain of Synaptopodin (Q8CC35 whole entry): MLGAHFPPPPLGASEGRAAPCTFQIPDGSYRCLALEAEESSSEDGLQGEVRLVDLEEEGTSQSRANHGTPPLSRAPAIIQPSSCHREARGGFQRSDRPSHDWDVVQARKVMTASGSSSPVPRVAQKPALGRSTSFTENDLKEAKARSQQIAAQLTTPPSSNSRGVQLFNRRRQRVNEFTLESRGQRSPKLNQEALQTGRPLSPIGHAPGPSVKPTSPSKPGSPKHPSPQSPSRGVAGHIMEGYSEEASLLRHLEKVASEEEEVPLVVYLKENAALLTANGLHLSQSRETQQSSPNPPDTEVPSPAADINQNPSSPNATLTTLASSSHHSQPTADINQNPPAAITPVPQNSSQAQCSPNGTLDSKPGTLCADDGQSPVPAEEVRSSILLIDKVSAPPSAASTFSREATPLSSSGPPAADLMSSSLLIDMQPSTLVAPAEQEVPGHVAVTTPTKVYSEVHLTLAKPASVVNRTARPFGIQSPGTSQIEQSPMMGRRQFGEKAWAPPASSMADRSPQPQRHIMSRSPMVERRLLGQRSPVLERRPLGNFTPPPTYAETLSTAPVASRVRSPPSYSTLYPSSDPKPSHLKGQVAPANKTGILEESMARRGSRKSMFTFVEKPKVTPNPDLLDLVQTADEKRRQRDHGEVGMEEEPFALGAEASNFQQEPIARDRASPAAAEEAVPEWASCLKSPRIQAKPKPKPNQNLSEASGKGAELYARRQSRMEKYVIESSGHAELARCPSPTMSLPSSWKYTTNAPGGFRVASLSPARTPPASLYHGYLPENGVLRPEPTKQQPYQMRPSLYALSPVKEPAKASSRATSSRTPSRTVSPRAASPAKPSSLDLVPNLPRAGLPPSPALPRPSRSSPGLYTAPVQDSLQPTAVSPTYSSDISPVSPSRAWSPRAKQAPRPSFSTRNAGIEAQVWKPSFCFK
# Chain of Splicing factor 3B subunit 2 (Q13435 whole entry): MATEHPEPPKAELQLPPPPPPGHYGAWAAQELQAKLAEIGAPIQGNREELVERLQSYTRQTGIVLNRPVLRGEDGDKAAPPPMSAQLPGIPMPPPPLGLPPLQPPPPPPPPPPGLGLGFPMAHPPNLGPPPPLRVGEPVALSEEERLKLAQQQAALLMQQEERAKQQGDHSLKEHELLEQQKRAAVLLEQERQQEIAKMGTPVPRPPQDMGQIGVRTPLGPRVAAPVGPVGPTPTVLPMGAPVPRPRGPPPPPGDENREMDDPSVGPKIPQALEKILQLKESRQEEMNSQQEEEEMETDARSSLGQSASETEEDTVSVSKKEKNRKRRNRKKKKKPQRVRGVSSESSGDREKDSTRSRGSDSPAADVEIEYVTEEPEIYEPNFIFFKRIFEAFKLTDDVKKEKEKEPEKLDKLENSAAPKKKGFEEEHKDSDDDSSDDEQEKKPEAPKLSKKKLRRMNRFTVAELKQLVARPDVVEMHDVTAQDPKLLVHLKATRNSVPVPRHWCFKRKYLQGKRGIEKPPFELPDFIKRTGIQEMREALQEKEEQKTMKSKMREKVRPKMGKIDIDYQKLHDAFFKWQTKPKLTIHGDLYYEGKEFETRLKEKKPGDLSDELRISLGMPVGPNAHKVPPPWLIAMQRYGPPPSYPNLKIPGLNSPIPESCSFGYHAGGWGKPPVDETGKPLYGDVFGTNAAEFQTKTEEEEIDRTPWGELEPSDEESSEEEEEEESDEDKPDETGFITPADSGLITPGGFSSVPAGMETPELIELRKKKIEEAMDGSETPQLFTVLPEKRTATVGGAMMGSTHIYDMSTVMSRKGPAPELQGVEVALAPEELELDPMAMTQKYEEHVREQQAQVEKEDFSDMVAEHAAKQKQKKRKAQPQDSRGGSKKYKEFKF
# Chain of V-type proton ATPase subunit F (Q9D1K2 whole entry): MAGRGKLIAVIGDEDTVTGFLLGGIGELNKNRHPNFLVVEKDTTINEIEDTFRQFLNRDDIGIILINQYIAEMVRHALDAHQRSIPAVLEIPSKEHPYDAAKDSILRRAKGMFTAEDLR
# Chain of Vesicle-associated membrane protein 1 (Q62442 whole entry): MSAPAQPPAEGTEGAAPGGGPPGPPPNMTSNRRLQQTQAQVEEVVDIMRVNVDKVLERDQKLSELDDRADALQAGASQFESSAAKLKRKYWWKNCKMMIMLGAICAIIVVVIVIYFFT
# Chain of Synaptic vesicle glycoprotein 2A (Q9JIS5 whole entry): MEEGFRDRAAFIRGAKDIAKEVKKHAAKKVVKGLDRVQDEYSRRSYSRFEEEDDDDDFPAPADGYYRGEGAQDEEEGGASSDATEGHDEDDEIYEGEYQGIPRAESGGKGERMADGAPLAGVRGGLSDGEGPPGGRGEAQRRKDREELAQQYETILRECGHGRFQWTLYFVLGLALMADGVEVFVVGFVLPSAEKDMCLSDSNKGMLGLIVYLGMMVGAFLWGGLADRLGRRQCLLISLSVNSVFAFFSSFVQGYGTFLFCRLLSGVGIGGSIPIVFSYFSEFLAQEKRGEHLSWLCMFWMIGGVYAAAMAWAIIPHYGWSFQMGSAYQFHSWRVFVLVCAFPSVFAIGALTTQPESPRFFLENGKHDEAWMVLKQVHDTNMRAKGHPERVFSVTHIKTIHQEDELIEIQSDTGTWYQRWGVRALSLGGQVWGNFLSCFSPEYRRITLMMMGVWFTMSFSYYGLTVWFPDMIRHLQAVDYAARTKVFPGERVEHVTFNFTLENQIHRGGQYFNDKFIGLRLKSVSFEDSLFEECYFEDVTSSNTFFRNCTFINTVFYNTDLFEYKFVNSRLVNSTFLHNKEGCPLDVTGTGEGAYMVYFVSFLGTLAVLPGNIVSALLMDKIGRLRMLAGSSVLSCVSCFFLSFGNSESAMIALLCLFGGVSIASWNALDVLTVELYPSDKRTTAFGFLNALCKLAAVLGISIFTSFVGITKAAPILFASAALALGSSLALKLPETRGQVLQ
# Chain of tRNA-splicing ligase complex subunit RTRAF (UniProt Q9CQE8) (Q9CQE8 whole entry, one chain of several): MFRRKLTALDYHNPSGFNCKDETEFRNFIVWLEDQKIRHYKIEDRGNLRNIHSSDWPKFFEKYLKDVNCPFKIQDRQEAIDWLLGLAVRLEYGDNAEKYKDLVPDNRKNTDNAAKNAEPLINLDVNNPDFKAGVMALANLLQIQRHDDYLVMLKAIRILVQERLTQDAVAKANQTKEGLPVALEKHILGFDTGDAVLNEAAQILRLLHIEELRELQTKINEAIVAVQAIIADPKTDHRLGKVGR
# Chain of V-type proton ATPase subunit D (P57746 whole entry): as the sequence (P57746 whole entry) above
substance,measurement,setting,value
"Proteasome subunit beta type-7, P70195",listed as a hit,[1],yes
"Proteasome subunit beta type-1, O09061",listed as a hit,[2],yes
"Hsc70-interacting protein, P50502",listed as a hit,Putative protein FAM10A5,yes
"Nucleoside diphosphate kinase 6, mitochondrial, O75414",listed as a hit,[3],yes
"Moesin, P26038",listed as a hit,Radixin,yes
"ADP-ribosylation factor-like protein 8B, Q9NVJ2",listed as a hit,[4],yes
"Ras-related protein Rab-3C, P62823",listed as a hit,[5],yes
"ARF GTPase-activating protein GIT1, Q68FF6",listed as a hit,[6],yes
"Dual E2 ubiquitin-conjugating enzyme/E3 ubiquitin-protein ligase BIRC6, Q9NR09",listed as a hit,[7],yes
"S-adenosylhomocysteine hydrolase-like protein 2, Q68FL4",listed as a hit,[8],yes
"Septin-2, Q15019",listed as a hit,Septin-10,yes
"Septin-6, Q14141",listed as a hit,Septin-2,yes
"Septin-11, Q8C1B7",listed as a hit,Septin-8,yes
"Haloacid dehalogenase-like hydrolase domain-containing protein 3, Q9BSH5",listed as a hit,[9],yes
"FXYD domain-containing ion transport regulator 7, P59648",listed as a hit,[10],yes
"Excitatory amino acid transporter 1, P56564",listed as a hit,[11],yes
"Spectrin beta chain, erythrocytic, P15508",listed as a hit,[12],yes
"U2 small nuclear ribonucleoprotein B'', P08579",listed as a hit,[13],yes
"Ras-related protein Rab-5A, P20339",listed as a hit,[14],yes
"Programmed cell death protein 5, O14737",listed as a hit,[15],yes
"ATP-dependent RNA helicase DDX1, Q92499",listed as a hit,[16],yes
"Succinate--CoA ligase [ADP/GDP-forming] subunit alpha, mitochondrial, P53597",listed as a hit,[17],yes
"Synapsin-1, O88935",listed as a hit,Synapsin-2,yes
same,listed as a hit,[18],yes
"Synapsin-2, Q64332",listed as a hit,Synapsin-3,yes
"Synaptophysin, Q62277",listed as a hit,[19],yes
"Alpha-actinin-1, Q7TPR4",listed as a hit,Synaptopodin,yes
"Synaptotagmin-1, P46096",listed as a hit,Synaptotagmin-2,yes
"T-complex protein 1 subunit eta, P80313",listed as a hit,[20],yes
"T-complex protein 1 subunit beta, P80314",listed as a hit,[21],yes
same,listed as a hit,[22],yes
"T-complex protein 1 subunit alpha, P11983",listed as a hit,[21],yes
same,listed as a hit,[23],yes
"T-complex protein 1 subunit delta, P80315",listed as a hit,[22],yes
"T-complex protein 1 subunit zeta, P80317",listed as a hit,[24],yes
"T-complex protein 1 subunit theta, P42932",listed as a hit,[25],yes
"Talin-1, P26039",listed as a hit,Talin-2,yes
"Peroxiredoxin-4, Q13162",listed as a hit,[26],yes
"Transcriptional regulator protein Pur-beta, O35295",listed as a hit,[27],yes
"Nuclease EXOG, mitochondrial, Q9Y2C4",listed as a hit,[28],yes
"Transmembrane emp24 domain-containing protein 9, Q9BVK6",listed as a hit,[29],yes
"ADP/ATP translocase 3, P12236",listed as a hit,[30],yes
"Tubulin alpha-4A chain, P68368",listed as a hit,Tubulin alpha-1A chain,yes
"Selenoprotein F, O60613",listed as a hit,[31],yes
"Cullin-2, Q13617",listed as a hit,[32],yes
"V-type proton ATPase subunit D, P57746",listed as a hit,[33],yes
same,listed as a hit,[34],yes
"V-type proton ATPase catalytic subunit A, P50516",listed as a hit,[35],yes
same,listed as a hit,[36],yes
"V-type proton ATPase subunit E 1, P50518",listed as a hit,[37],yes
same,listed as a hit,[38],yes
"V-type proton ATPase subunit B, brain isoform, P62814",listed as a hit,[39],yes
"Vesicle-associated membrane protein 7, P51809",listed as a hit,[40],yes
"Vesicle-associated membrane protein-associated protein B, Q9QY76",listed as a hit,[41],yes
"Neurofilament medium polypeptide, P07197",listed as a hit,Vimentin,yes
"RNA-splicing ligase RTCB, Q99LF4",listed as a hit,[42],yes
"MICOS complex subunit MIC60, Q16891",listed as a hit,[43],yes
